The values that follow come from PubChem BioAssay AID1053126 (Broad Institute, 2014).

Measured potencies and affinities stand elsewhere. Activity calls are given as the source filed them.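 Rule for the calls: active = cell killing with a fitted half-effect concentration at or below twice the top valid dose; inconclusive = flat curve with 30 to 70 percent drop, or poor fit; inactive = the rest.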

The experiment is described as follows: viability loss in HEK293T kidney cells – cell-based, ATP luminescence, cherry-pick, set 6, cytotoxicity control, dose response (AID 1053126). The conditions noted are these: CellTiter-Glo ATP luminescence, 72 h; series mostly up to 26 µM. For orientation: Cellular ATP, detected with luciferase, serves as a proxy for viable cell number.
Regarding `COc1ccccc1N1CCN(C2CCC(C)CC2)CC1` (stereo not drawn), the call was inactive. As for `Cc1ccc(S(=O)(=O)Nc2ccc(Nc3ccccc3)cc2)cc1`, the entry is “inactive”. Take `Cc1ccc(-c2nc3ccsc3c(=O)[nH]2)cc1`: the outcome was inactive. Take `C=CCc1c(O)c(CC)cc2c(C)cc(=O)oc12`: the call was inactive. With `COc1ccccc1C(=O)c1cc2ccc(O)cc2oc1=O`, the result was inactive. Then `N#Cc1ccc(OCC(=O)OCC(=O)N2CCc3ccccc32)cc1`, with “inactive”; and `Cc1c(C=O)c2ccccn2c1C(=O)c1cccs1`, with “inactive”; and `Cc1cccn2c(=O)c3cc(C(=O)NCc4ccco4)c(=N)n(CCc4ccccc4)c3nc12`, with “inactive”.

In the case of `Cc1ccc2nc3c(cc(C(=O)NCc4ccccc4)c(=N)n3CCCn3ccnc3)c(=O)n2c1`, the molecule was called inactive.

`CC1(C)CC(=O)C2=C(C1)OC(N)=C(C#N)[C@@H]2c1ccccc1[N+](=O)[O-]`: the outcome was inactive. As for `Cc1cc(-c2nc3cccnc3s2)ccc1NS(=O)(=O)c1cccs1`, the entry is “inactive”; as for `COCc1cc(C)nc(SCC(=O)Oc2ccc(Cl)cc2)c1C#N`, “inactive”. For the molecule `CC(C)CCN1C(=O)c2cccc3c(N)ccc(c23)C1=O`, the molecule was called inactive. Then `CCN1C=C(C(=O)OC)C(c2cccc(OC)c2OC)C(C(=O)OC)=C1`, with “inactive”; and `CCOC(=O)C1=CN(CC2CCCO2)C=C(C(=O)OCC)C1c1ccccc1C(F)(F)F` (stereo not drawn), with “inactive”. As for `Cc1c(C(=O)NCc2cccc([N+](=O)[O-])c2)sc(=O)n1Cc1cccc(F)c1`, the entry is “inactive”. Then `O=c1[nH]c2ccccc2nc1/C=C/c1ccccc1`, with “inactive”; and `CCC(Sc1nc(N)c(NC(=O)c2ccc(OC)cc2)c(=O)[nH]1)C(=O)O` (stereo not drawn), with “inactive”; and `CCOCCCNc1c(CC)c(C)c(C#N)c2nc3ccccc3n12`, with “inactive”.

For `CCNc1nc2nc3ccc(C)cn3c(=O)c2cc1C(=O)NCC1CCCO1` (stereo not drawn), the molecule was called inactive. As for `O=C(CCc1c[nH]c2ccccc12)OCC(=O)c1ccccc1`, the entry is “inactive”. As for `O=[N+]([O-])c1cccc(Nc2c3ccccc3nc3ccccc23)c1`, the entry is “inactive”. With `O=c1oc2c(CN3CCN(CCO)CC3)c(O)ccc2cc1-c1ccccn1`, the call was inactive.

As for `CSC1=NSC2=NC(=O)/C(=C/c3coc4ccc(O)cc4c3=O)C(=N)N12`, the outcome was inactive.

Turning to `Cc1ccc(O)c(NC(=S)NC(=O)COc2ccc(Br)cc2)c1`, the molecule was called inactive. For the molecule `CCOc1ccc(NC(=O)CN(C)C(=O)CCCNC(=O)c2ccc(Cl)cc2)cc1OCC`, the outcome was inactive. Then `Cc1ccc2nc3c(cc(S(=O)(=O)c4ccccc4)c(=N)n3Cc3ccco3)c(=O)n2c1`, with “inactive”. On to `C=CCn1c(=N)c(C#N)cc2c(=O)n3ccccc3nc21`, for which the molecule was classed as inactive.

For `O=C(Nc1ccc2c(c1)OCCO2)c1ccc(NC(=O)C2CCCO2)cc1` (stereo not drawn), the molecule was classed as inactive. Turning to `CC(=O)N=c1c(C#N)cc2c(=O)n3ccccc3nc2n1CCCOC(C)C`, the result was inactive. `CCCOc1ccc(NC(=O)c2c(-c3ccccc3)noc2C)cc1`: the result was inactive. Then `CCN(CC)c1ccc2c(C)c(Cl)c(=O)oc2c1`, with “inactive”. Then `COc1ccc(CCNC(=O)c2cc(S(=O)(=O)N3CCCCC3)c[nH]2)cc1OC`, with “inactive”; and `Cn1cnc(S(=O)(=O)Nc2ccc(OC(F)(F)F)cc2)c1`, with “inactive”.

With `CCC(C)n1c(=N)c(C#N)cc2c(=O)n3cc(C)ccc3nc21` (stereo not drawn), the molecule was called inactive. Then `Cc1ccc(-n2c(C)cc(/C=N/NC(=O)Cn3c4ccccc4c(=O)c4ccccc43)c2C)cc1`, with “inactive”.

On to `CCCN1CCN(C(=O)c2ccc(CS(=O)c3ccc(Br)cc3)o2)CC1` (stereo not drawn), for which the call was inactive. As for `Cc1nc2ccccc2c2oc(C(=O)NCCCN3CCC(C)CC3)cc12`, the entry is “inactive”.
